{"source": "PubChem BioAssay (NCATS)", "note": "Records with an inconclusive call do not appear. The source made the active and inactive calls. The call rests on the fitted dose curve; in most records, active means well fitted cell-killing curve with a large enough effect; inconclusive means small, poorly fitted or top-dose-only effect, or effect the other way; inactive means no such curve, though single readings can be large or run the other way. Potency means the concentration at half of the fitted maximal effect."}
{"test": "Quantitative High-Throughput drug screen in 47 multiple myeloma cell lines against the NCATS MIPE library collection: MMM1_PLB cell viability assay (AID 1918976); further: nearly all actives have a fitted effect of over 35% in size", "conditions": "MMM1 myeloma cells viability, CellTiter-Glo, 48 h; series mostly up to 45.8 µM; viability (% of control): at the top concentration", "description": "PI: Beverly A. Mock Ph.D.\nLaboratory of Cancer Biology and Genetics,\nCenter for Cancer Research, National Cancer Institute,\nNational Institute of Health, Bethesda, Maryland\nDrug resistance and disease progression are common in multiple myeloma (MM) patients, underscoring the need for new therapeutic combinations. […] We hypothesized that effective combinations would reduce MYC expression and enhance p16 activity. […] These preclinical data identify potentially useful drug combinations for evaluation in drug-resistant MM and reveal potential mechanisms of combined drug sensitivity.\nDescribed herein is the primary MIPE qHTS used to cherrypick compounds. Validated compounds were then further tested for potential synergistic activiy.\n[1] Peat TJ, Gaikwad SM, Dubois W, Gyabaah-Kessie N, Zhang S, Gorjifard S, Phyo Z, Andres M, Hughitt VK, Simpson RM, Miller MA, Girvin AT, Taylor A, Williams D, D'Antonio N, Zhang Y, Rajagopalan A, Flietner E, Wilson K, Zhang X, Shinn P, Klumpp-Thomas C, McKnight C, Itkin Z, Chen L, Kazandijian D, Zhang J, Michalowski AM, Simmons JK, Keats J, Thomas CJ, Mock BA. Drug combinations identified by high-throughput screening promote cell cycle transition and upregulate Smad pathways in myeloma. Cancer Lett. 2023 Aug 1;568:216284. doi: 10.1016/j.canlet.2023.216284. Epub 2023 Jun 24. PMID: 37356470; PMCID: PMC10408729.\nSEQUENCE No. (e.g., 1, 2, 3, etc.); […] (e.g., Cells, Incubation, Reagent, etc.); VALUE and DESCRIPTION.\n1; Cells; 5 uL; white, solid bottom 1536-well Greiner assay plate.\n2; Compounds; 23 nL; Kalypsis pin tool (Wako USA) equipped with a 1536-well pin head to transfer to the assay plates.\n3; Incubation; 48 hours; 37C incubation.\n4; Reagent;5uL; CellTiter Glo (Promega).\n5; Detector; 425V; Luminescence; Viewlux PerkinElmer.\nNOTES (numbers refer to Sequence numbers above)\n1. The cell-based screening methods employed in this study were like those previously published. Briefly, the corresponding myeloma cell lines were screened in 1,536-well plates with 500 cells, 5-uL per well for inhibition of cell viability (assessed by measuring ATP levels with CellTiterGlo).\n2. NCATS MIPE 4.0 library of approved and investigational drugs were added using the Kalypsis pin tool. Wells treated with DMSO only for 100% viability and media only for 0% viability were used as controls.\n3. The assay plates were covered and incubated for 48 hours in a 37C, 5% CO2 incubator with controlled humidity.\n4. After 48 hours, CellTilter-GloTM luminescent substrate mix (Promega) reagent was added to the assay plate and plates we incubated for 5 min at room temperature.\n5. Signal was measured as median relative luminescence units on a ViewLux (PerkinElmer) multiplate reader.\n[1] Heske CM, Davis MI, Baumgart JT, Wilson K, Gormally MV, Chen L, Zhang X, Ceribelli M, Duveau DY, Guha R, Ferrer M, Arnaldez FI, Ji J, Tran HL, Zhang Y, Mendoza A, Helman LJ, Thomas CJ. Matrix Screen Identifies Synergistic Combination of PARP Inhibitors and Nicotinamide Phosphoribosyltransferase (NAMPT) Inhibitors in Ewing Sarcoma. Clin Cancer Res. 2017 Dec 1;23(23):7301-7311. doi: 10.1158/1078-0432.CCR-17-1121. Epub 2017 Sep 12. PMID: 28899971; PMCID: PMC6636827."}
{"smiles": "O=C(Nc1cccc(Br)c1)c1cccc(S(=O)(=O)N2CCCCCC2)c1", "Potency": "18.7 µM (active)"}
{"smiles": "O=c1cc(CN2CCOCC2)occ1OCCCCCSc1ccnc2cc(C(F)(F)F)ccc12", "Potency": "16.6 µM (active)"}
{"smiles": "N[C@H](CSC(c1ccccc1)(c1ccccc1)c1ccccc1)C(=O)O", "viability (% of control)": "130% (inactive)"}
{"smiles": "CC(=O)Oc1cc2c(s1)CCN(C(C(=O)C1CC1)c1ccccc1F)C2", "note": "(stereo not given)", "Potency": "1.48 µM (active)"}
{"smiles": "COc1cc2ncnc(-n3nc(-c4ccccn4)nc3N)c2cc1OC", "Potency": "4.18 µM (active)"}
{"smiles": "Cc1ccc(C(=O)Nc2cccc(C(F)(F)F)c2)cc1Nc1nc(-c2cccnc2)nc2c1cnn2C", "Potency": "16.6 µM (active)"}
{"smiles": "Cc1cnc(C(=O)O)c[n+]1[O-]", "Potency": "3.32 µM (active)"}
{"smiles": "CNC1CCC(N(Cc2cccc(-c3ccncc3)c2)C(=O)c2sc3c(F)ccc(F)c3c2Cl)CC1", "note": "(stereo not given)", "Potency": "26.4 µM (active)"}
{"smiles": "CC1(C)CCC(CN2CCN(c3ccc(C(=O)NS(=O)(=O)c4ccc(NCC5CCOCC5)c([N+](=O)[O-])c4)c(Oc4cnc5[nH]ccc5c4)c3)CC2)=C(c2ccc(Cl)cc2)C1", "Potency": "0.166 µM (active)"}
{"smiles": "Cc1ccccc1C(C(=O)NC1CCCCC1)N(C(=O)Cn1ccnc1C)c1cccc(F)c1", "note": "(stereo not given)", "Potency": "10.5 µM (active)"}
{"smiles": "COCCOc1nc(-c2ccc(Cl)c(Cl)c2)n(-c2ccc(NC(=O)CCl)cc2)n1", "Potency": "16.6 µM (active)"}
{"smiles": "CC(C)(C)C(=O)Oc1ccc2c(c1)nc(NC(=O)c1cccc([N+](=O)[O-])c1)n2CCCO", "Potency": "13.2 µM (active)"}
{"smiles": "C=C1C(=O)OC2C=C(C)CCC=C(C)CCC12", "note": "(stereo not given)", "Potency": "11.8 µM (active)"}
{"smiles": "CN(C)c1cc(NC(=O)CNC(C)(C)C)c(O)c2c1C[C@@H]1C[C@H]3[C@H](N(C)C)C(=O)C(C(N)=O)=C(O)[C@@]3(O)C(=O)C1=C2O", "Potency": "14.8 µM (active)"}
{"smiles": "O=C(NCc1ccccc1)c1csc(Nc2ccncn2)n1", "Potency": "14.8 µM (active)"}
{"smiles": "COc1cccc2c1CCCC2CCCN1CCN(C2CCCCC2)CC1", "note": "(stereo not given)", "Potency": "14.8 µM (active)"}
{"smiles": "CC(C)(C)Cn1c(N)nc2ccc(-c3[nH]c(C(C)(C)C)nc3-c3ccc(F)cc3)nc21", "Potency": "20.9 µM (active)"}
{"smiles": "O=C1NC(=O)C(=Cc2ccc3nccnc3c2)S1", "Potency": "8.12 µM (active)"}
{"smiles": "CCOc1ccc(Nc2nc(-c3c(C)nc4ccccn34)cs2)cc1", "Potency": "20.9 µM (active)"}
{"smiles": "O=C(O)c1cc(O)c2c(c1)C(=O)c1cccc(O)c1C2=O", "Potency": "2.15 µM (active)"}
{"smiles": "CC=CC(=O)N(CC)c1ccccc1C", "Potency": "3.72 µM (active)"}
{"smiles": "CO[C@H]1C=CC=C(C)C(=O)NC2=CC(=O)C(NCCN(C)C)=C(C[C@@H](C)C[C@H](OC)[C@@H](O)[C@@H](C)C=C(C)[C@@H]1OC(N)=O)C2=O", "Potency": "1.66 µM (active)"}
{"smiles": "NC(=O)c1cnc(-c2ccc(C3(N)CCC3)cc2)c(-c2ccccc2)c1", "Potency": "0.743 µM (active)"}
{"smiles": "CNC(=O)c1ccccc1Sc1ccc2c(C=Cc3ccccn3)n[nH]c2c1", "Potency": "20.9 µM (active)"}
{"smiles": "CC(=O)O[C@]1(C(C)=O)CC[C@@H]2[C@@H]3C[C@H](C)C4=CC(=O)CC[C@]4(C)[C@H]3CC[C@@]21C", "Potency": "20.9 µM (active)"}
{"smiles": "O=C(Nc1ccccc1-c1cn2c(CN3CCNCC3)csc2n1)c1cnc2ccccc2n1", "Potency": "10.5 µM (active)"}
{"smiles": "c1ccc2c(Cc3c[nH]c4ccccc34)c[nH]c2c1", "Potency": "16.6 µM (active)"}
{"smiles": "C=C1C(=O)[C@@]23C(CC[C@@H]1[C@H]2O)[C@@]12CO[C@]3(O)[C@@H](O)[C@@H]1C(C)(C)CC[C@@H]2O", "note": "(stereo not given in full)", "Potency": "13.2 µM (active)"}
{"smiles": "O=c1cc(N2CCOCC2)oc2c(-c3cccc4c3sc3ccccc34)cccc12", "Potency": "20.9 µM (active)"}
{"smiles": "O=C(O)[C@H]1O[C@H](Oc2cc3oc(-c4ccccc4)cc(=O)c3c(O)c2O)[C@H](O)[C@@H](O)[C@H]1O", "Potency": "20.9 µM (active)"}
{"smiles": "CC1(C)CCC2=C(O1)c1ccccc1C(=O)C2=O", "Potency": "2.64 µM (active)"}
{"smiles": "N#C[C@H]1C[C@H]2C[C@@H]2N1C(=O)[C@@H](N)C12CC3CC(CC(O)(C3)C1)C2", "Potency": "1.48 µM (active)"}
{"smiles": "Cc1cc(OCCCc2c(C(=O)O)n(Cc3cccnc3)c3c(-c4c(COc5ccc(N6CCN([S+](C)(=O)[O-])CC6)cc5)nn(C)c4C)cccc23)cc(C)c1Cl", "Potency": "14.8 µM (active)"}
{"smiles": "O=C(NCc1ccncc1)C12C[C@H]3C[C@@H](C1)CC(c1ccc(Cl)cc1)(C3)C2", "Potency": "14.8 µM (active)"}
{"smiles": "O=C1NC(=O)C(=Cc2ccc3c(c2)OC(F)(F)O3)S1", "Potency": "10.5 µM (active)"}
{"smiles": "CC[C@]1(O)C[C@@H]2CN(CCc3c([nH]c4ccccc34)[C@@](C(=O)OC)(c3cc4c(cc3OC)N(C=O)[C@@H]3C45CCN4CC=C[C@](CC)([C@H]45)[C@@H](OC(C)=O)[C@]3(O)C(=O)OC)C2)C1", "note": "(stereo not given in full)", "Potency": "10.5 µM (active)"}
{"smiles": "O=C(N[C@@H](c1ccccc1)[C@@H]1CCCCN1)c1cccc(C(F)(F)F)c1Cl", "Potency": "1.32 µM (active)"}
{"smiles": "Cc1[nH]c(C=C2C(=O)Nc3ccc(S(=O)(=O)Cc4c(Cl)cccc4Cl)cc32)c(C)c1C(=O)N1CCC[C@H]1CN1CCCC1", "Potency": "23.5 µM (active)"}
{"smiles": "O=C1c2ccccc2-[n+]2ccc3c([nH]c4ccccc43)c21", "Potency": "1.32 µM (active)"}
{"smiles": "O=c1c(-c2ccc(O)cc2)coc2cc(O)ccc12", "Potency": "5.26 µM (active)"}
